Assay results taken from PubChem BioAssay AID493231 (Broad Institute, 2011).
Results with a measured potency or affinity are listed apart.

These compounds were tested against Acyl-homoserine lactone acylase PvdQ (Pseudomonas aeruginosa (strain ATCC 15692 / DSM 22644 / CIP 104116 / JCM 14847 / LMG 12228 / 1C / PRS 101 / PAO1)) (UniProt Q9I194) (assay: P. aeruginosa PvdQ acylase inhibitors, dose response, biochemical, fluorescence, plate reader and imaging, cherry-picks (AID 493231;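 further: 0% = neutral control wells and -100% = reference inhibitor wells; more negative values mean stronger inhibition of the acylase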)). Conditions: purified PvdQ acylase, fluorogenic substrate; series mostly up to 10 µM; activity change, negative = inhibition: at the top concentration; call rule not given here.
Chain of Acyl-homoserine lactone acylase PvdQ (Pseudomonas aeruginosa (strain ATCC 15692 / DSM 22644 / CIP 104116 / JCM 14847 / LMG 12228 / 1C / PRS 101 / PAO1)) (Q9I194 whole entry, looked up): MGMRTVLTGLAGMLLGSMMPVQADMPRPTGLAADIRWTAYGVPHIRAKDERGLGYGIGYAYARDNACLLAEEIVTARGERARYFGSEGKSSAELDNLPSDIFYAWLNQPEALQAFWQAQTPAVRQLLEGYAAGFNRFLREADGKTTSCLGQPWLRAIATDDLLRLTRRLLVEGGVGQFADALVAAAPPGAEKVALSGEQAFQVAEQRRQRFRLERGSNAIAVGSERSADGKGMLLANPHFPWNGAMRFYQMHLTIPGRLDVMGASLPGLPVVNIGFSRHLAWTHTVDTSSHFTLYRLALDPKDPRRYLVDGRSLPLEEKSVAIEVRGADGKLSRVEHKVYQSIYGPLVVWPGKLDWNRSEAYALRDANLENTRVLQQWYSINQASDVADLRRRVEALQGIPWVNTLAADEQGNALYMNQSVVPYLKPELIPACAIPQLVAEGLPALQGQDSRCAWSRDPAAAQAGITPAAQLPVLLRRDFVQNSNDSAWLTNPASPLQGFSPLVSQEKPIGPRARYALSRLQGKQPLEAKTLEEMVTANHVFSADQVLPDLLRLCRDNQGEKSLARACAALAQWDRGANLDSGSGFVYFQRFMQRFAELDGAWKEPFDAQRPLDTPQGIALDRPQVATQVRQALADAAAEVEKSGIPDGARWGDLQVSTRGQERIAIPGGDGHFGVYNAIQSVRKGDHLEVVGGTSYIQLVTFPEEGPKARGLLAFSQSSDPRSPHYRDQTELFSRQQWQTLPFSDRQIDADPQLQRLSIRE

Activity change, negative = inhibition, inactive:
Cc1ccc(O)c(NC(=S)NC(=O)/C=C/c2ccco2)c1 9.83 unspecified, CC(C)(C)OC(=O)N(CCc1ccccc1)Cc1ccccc1OCc1cccc(NC(=O)C2CC2)c1 9.08 unspecified, O=C(COC(=O)/C=C/c1cccc(Br)c1)NC1CCCCCC1 7.73 unspecified, Cc1cc(C)cc(N2C(=O)CC(Sc3ccccc3C(=O)O)C2=O)c1 (centres undefined) 14.6 unspecified, COc1ccc(C(=O)N/N=C/c2ccc(OC)c(CN3CCCc4ccccc43)c2)cc1 4.56 unspecified, O=C(/C=C/c1ccc(Cl)cc1)N1CCN(c2ccccc2[N+](=O)[O-])CC1 -7.05 unspecified, COC(=O)c1ccccc1NC(=O)CN1CCC(NC(=O)c2ccc(C)cc2)CC1 5.52 unspecified, CN(c1ccc(C(=O)NC2CC3CCC2C3)cc1)S(C)(=O)=O (centres undefined) 0.643 unspecified, C=CCNC(=S)NNC(=O)C(CC(C)C)CC(C)O (centres undefined) 3.85 unspecified, O=C(Nc1cccc(NC(=O)c2sc3ccccc3c2Cl)c1)c1ccco1 9.49 unspecified, CCCN(c1nc(C)cc(OC)n1)S(=O)(=O)c1ccccc1 10.6 unspecified, Cc1ccc(Nc2nc(-c3sc(C)nc3C)cs2)cc1 17.1 unspecified, c1ccc(-c2cnc(C3CCCCC3)o2)cc1 -5.14 unspecified, C=CCn1c(=O)/c(=C/c2ccc(C)o2)s/c1=C(/C#N)C(=O)c1ccccc1 8.18 unspecified, O=c1oc(-c2ccc(F)cc2)nc2ccsc12 -1.99 unspecified, O=C(Nc1cccc(Br)c1)c1ccc2c(c1)SC1=NS(=O)(=O)CCN12 6.99 unspecified, O=C(NCC1CCCCC1)c1cc(Br)ccc1Cl 3.04 unspecified, Cc1cc(=O)[nH]c(SCC(=O)Nc2ccc(Br)cn2)n1 6.43 unspecified, Cc1ccccc1-c1cc(C(=O)NCc2cccs2)nn1CC1CC(c2cccc([N+](=O)[O-])c2)=NO1 (centres undefined) -2.87 unspecified
